{"source": "PubChem BioAssay AID720650", "about": "(Broad Institute, 2013)", "note": "A number with no mark means an inactive call. The source made the active and inactive calls. No rule for the calls is given here."}
{"experiment": "Biochemical counterscreen for C difficile toxins, absence of UDPG, inhibitor dose response (AID 720650)", "details": "series mostly up to 19.5 µM"}
{"compound": "O=C(C[C@H]1CC[C@@H]2[C@H](COC[C@@H](O)CN2C(=O)c2ccccn2)O1)NC1CCC1", "AC50": "inactive"}
{"compound": "O=C(N/C(=C\\c1ccc(O)cc1)C(=O)N1CCCCC1)c1ccccc1", "AC50": "inactive"}
{"compound": "Cn1c(=O)c2c(nc(N3CCOCC3)n2CCSc2ncccn2)n(C)c1=O", "AC50": "inactive"}
{"compound": "C[C@H](CO)N1C[C@H](C)[C@@H](CN(C)C(=O)Nc2ccc(C(F)(F)F)cc2)Oc2c(cccc2N(C)C)C1=O", "AC50": "19 µM (active)"}
{"compound": "Cn1c(=O)c2[nH]c(=S)n(Cc3ccccc3)c2n(C)c1=O", "AC50": "14.4 µM (active)"}
{"compound": "CN1c2ccc(-c3ccccc3)cc2[C@@H]2[C@@H](CCN2C(=O)CN2CCOCC2)[C@@H]1CO", "AC50": "7.03 µM (active)"}
{"compound": "NC(=O)CC(NC(=O)c1ccccc1)c1ccc(NCCc2ccc(F)cc2)c([N+](=O)[O-])c1", "note": "(stereo not given)", "AC50": "inactive"}
{"compound": "C/C(=N\\Nc1ccc([N+](=O)[O-])cc1)c1cccc(N)c1", "AC50": "1.42 µM (active)"}
{"compound": "CC(Sc1nc(N)cc(=O)[nH]1)C(=O)NCC(=O)Nc1ccc(F)c(F)c1F", "note": "(stereo not given)", "AC50": "inactive"}
{"compound": "O=c1c2ccccc2nc(/C=C/c2ccc(O)cc2)n1-c1ccccc1O", "AC50": "> 39 µM"}
{"compound": "O=C(C[C@H]1C[C@H]2c3cc(NC(=O)c4ccc5c(c4)OCO5)ccc3O[C@H]2[C@@H](CO)O1)NCc1cccc(F)c1", "AC50": "inactive"}
{"compound": "Cc1cc(C(=O)CSc2nc(N)cc(=O)[nH]2)c(C)n1CC1CCCO1", "note": "(stereo not given)", "AC50": "inactive"}
{"compound": "COc1ccc(C(=O)N2CCOCC2)cc1S(=O)(=O)N1CCCc2ccccc21", "AC50": "inactive"}
{"compound": "Nc1nc(Nc2ccccc2)n[nH]1", "AC50": "> 39 µM"}
{"compound": "CN1CCN(C(CNC(=O)c2ccc(Br)o2)c2ccc(F)cc2)CC1", "note": "(stereo not given)", "AC50": "inactive"}
